Laboratory results taken from PubChem BioAssay AID488899 (Broad Institute, 2010).
“And” between values parts separate entries of the source, which are not always exact repeats. Equal entries are not always repeated. The whole screen tested about 330,000 compounds, of which about 2,800 (0.85%) were called active. This is one part of a sample in which actives are shown more often than they occur. Unmarked numbers belong to inactive results.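 How the source made its calls: active means mean inhibition across replicates of 60% or more, whatever share of single replicates reaches that level; inconclusive means some that reach 60%, reason not given; inactive means mean inhibition across replicates below 60%.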

Test: MITF transcriptional activity suppression – cell-based, SK-MEL-5, single point, luciferase, primary screen (AID 488899)
Settings: SK-MEL-5 TRPM1 promoter luciferase, 24 h; at 12.5 µM; active compounds read high
With CC1=CC(=Cc2sc3ccccc3[n+]2C)C=C(C)O1 the inhibition was 69.6% (active).
For C[C@]12CC[C@H](O)C[C@H]1CC[C@@H]1C2CC[C@]2(C)[C@@H](C3=CC(=O)OC3)[C@@H](O)C[C@]12O (stereo not given in full), the inhibition was 80.6% (active).
In the case of CN(C)C(=O)NC(O)C(Cl)(Cl)Cl (stereo not given), the inhibition was 8.39%.
Work on CCN1c2nc3c(C)cccn3c(=O)c2CC2(C(=O)N(C)C(=O)N(C)C2=O)C1C (stereo not given) yielded an inhibition of 0.643%.
Compound C[C@]12CCC3C(CC[C@H]4C[C@@H](O)CC[C@]34C)C1C[C@@H](O)[C@H]2O (stereo not given in full) has an inhibition of 2.08%.
For CCC(C)(O)C(=O)OC1C(=O)OC2CC3C(C)=CC(=O)C(O)C3(C)C3C4(O)OCC23C1C(C)C4O (stereo not given), the inhibition was 72.8% (active).
Work on N#Cc1ccc(Cn2cc(C(=O)c3ccco3)c3ccccc32)cc1 yielded an inhibition of 12.8%.
In the case of CC(=O)OC1C2(CC3N4C(=O)C5(CO)SSC4(CC31O)C(=O)N5C)OC(C)C(C)(C)C2=O (stereo not given), the inhibition was 112% (active).
Work on COC(=O)C1=C(c2cccc(OCc3ccccc3)c2)C[C@@H]2CC[C@H]1N2C(=O)NCc1ccc(Br)cc1 yielded an inhibition of -1.21%.
In the case of NCCc1c[nH]c2ccc(O)cc12, the inhibition was 12.6%.
Work on Cc1ccc(P(=S)(c2ccc(C)o2)N2CCOCC2)o1 yielded an inhibition of -0.096%.
With CN(C)C(=O)Oc1cc(OC(=O)N(C)C)cc(C(O)CNC(C)(C)C)c1 (stereo not given) the inhibition was -3.47% and -8.18%.
In the case of Cc1cc2ccccn2c1C(C[N+](=O)[O-])c1c(F)cccc1Cl (stereo not given), the inhibition was 7.17%.
For COC(=O)C1=C(c2ccc3ccccc3c2)C[C@@H]2CC[C@H]1N2C(=O)NCCO, the inhibition was -9.09%.
For CCCCCCCCCCCCn1ccc(=N)cc1, the inhibition was 80.1% (active).
With CC1C(=O)OC2CCN3CC=C(COC(=O)C(C)(O)C1(C)O)C23 (stereo not given) the inhibition was -1.22%.
Compound O=C(O)CCn1cc(C=C2C(=O)NC(=S)NC2=O)c(-c2cccc(Br)c2)n1 has an inhibition of 4.06%.
Cc1nn(Cc2ccccc2Cl)c(Cl)c1C(=O)OC(C(=O)NC(N)=O)C(C)C (stereo not given) gave an inhibition of -9.08%.
Compound O=c1c2ccccc2nc(/C=C/c2ccc(F)cc2)n1-c1ccccc1O has an inhibition of -2.83%.
With CC12CN3CC(C)(CN(C1)C3c1cccs1)C2 (stereo not given) the inhibition was -13%.
Compound Fc1ccc(C2N3CCCN23)cc1 (stereo not given) has an inhibition of 5.89%.
Compound OCC#CC[N+]1(CC#Cc2ccccc2)CCCC1 has an inhibition of 2.94%.
O=C(c1ccccc1)C(O)(CN1CCCCC1)c1ccccc1 (stereo not given) gave an inhibition of 3.2%.
Work on C[C@]12CCC3C(CC[C@H]4C[C@@H](O)CC[C@]34C)C1CC[C@@H]2O (stereo not given in full) yielded an inhibition of 6.32%.
Compound COC(=O)C1=C(c2ccc(-c3ccccc3)c(F)c2)C[C@@H]2CC[C@H]1N2C(=O)NCc1ccc(F)cc1 has an inhibition of -8.41%.
Compound CC(=O)N(C1=NCCCS1)c1ccccc1F has an inhibition of 6.66%.
In the case of Cn1c(O)c(C=Nc2ccc3c(c2)CCC3)c(=O)n(C)c1=O, the inhibition was -24.2%.
Work on CC(C)c1c(CN(C)C(C)Cc2ccccc2)n(C)n(-c2ccccc2)c1=O (stereo not given) yielded an inhibition of 9.81%.
Compound Cc1cccc(NC(=O)N2CC3CC(C2)c2cccc(=O)n2C3)c1 (stereo not given) has an inhibition of -3.6%.
For COC1C(O)C(C)OC(OC2CCC3(C=O)C(CCC4C3CCC3(C)C(C5=CC(=O)OC5)CCC43O)C2)C1O (stereo not given), the inhibition was 74.9% (active).
With CCOc1ccc(-c2cc(C)[n+](CCN(CC)CC)c(-c3ccc(OCC)cc3)c2)cc1 the inhibition was 69.6% (active).
In the case of CC1CNCCN1c1ccc(Cl)cc1 (stereo not given), the inhibition was -17.8%.
In the case of c1ccc(CCN2CCC3(CC2)OCCO3)cc1, the inhibition was 9.66%.
For CC1=C2C(=O)C3C(CC=C4CC(OC5OC(O)C(O)C(O)C5CO)CCC43C)C2CCC12OC1CC(C)CNC1C2C (stereo not given), the inhibition was 0.655%.
With CC1CC=CCC12C(=O)NC(=S)NC2=O (stereo not given) the inhibition was 6.98%.
